Data published in PubChem BioAssay (NCATS).
Results filed as inconclusive are left out. The source made the active and inactive calls. Calls come from the whole dose curve; as a rule, active = well fitted inhibition curve with a large enough effect; inconclusive = small, poorly fitted or top-dose-only effect; inactive = flat fitted curve, though single readings scatter. Bridge positions count the residues as written; N and C are the ends. Square brackets hold non-standard residues; d marks the D form. Peptide text beside a SMILES is read from it. * marks the point of attachment. Ileψ(thiazoline)Cys = CC[C@H](C)[C@H](N)C1=N[C@H](C(=O)*)CS1; d(aIle) = CC[C@H](C)[C@@H](N)C(=O)O; dOrn = NCCC[C@@H](N)C(=O)O

tested on: PAD; test: qHTS profiling for inhibitors of Plasmodium falciparum proliferation (AID 504749); note: nearly all actives have a fitted effect of over 60% in size;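 for activity, negative = inhibition: 0% = DMSO vehicle and full inhibition = artemisinin control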; details: P. falciparum in erythrocytes, SYBR Green DNA, 72 h; series mostly up to 12.8 µM; activity, negative = inhibition: at the top concentration
Outline: (§1)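 Fluorescence of SYBR Green-bound parasite DNA, read at 485/535 nm, served as the growth measure. Infected erythrocytes were cultured with compound 72 h; artemisinin (0.29 uM) and DMSO wells defined the normalization range.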
Potency is the fitted concentration of half-maximal effect.

Row | SMILES | activity, negative = inhibition | Potency
1 | CN1CCO[C@H](c2ccccc2)c2ccccc2C1 | -13.8% (inactive) | 
2 | C[C@H](CCC(=O)O)[C@H]1CC[C@@H]2[C@@H]3[C@@H](O)C[C@H]4C[C@@H](O)CC[C@@]4(C)[C@H]3CC[C@@]21C | -1.74% (inactive) | 
3 | CN(C/C=C\c1ccccc1)Cc1cccc2ccccc12 | 2.3% [at 28.7 µM] (inactive) | 
4 | CCN(CCCCOC(=O)c1ccc(OC)c(OC)c1)[C@@H](C)Cc1ccc(OC)cc1 | -19.2% (inactive) | 
5 | C[C@H](C(=O)O)c1cccc(Oc2ccccc2)c1 | 4% (inactive) | 
6 | CC1(C)[C@@H](OC(=O)CCC(=O)O)CC[C@@]2(C)[C@H]1CC[C@@]1(C)[C@H]2C(=O)C=C2[C@H]3C[C@](C)(C(=O)O)CC[C@]3(C)CC[C@@]21C | 2.51% (inactive) | 
7 | CCOC(=O)O[C@@H](C)OC(=O)[C@@H]1N2C(=O)[C@@H](NC(=O)[C@@H](N)c3ccccc3)[C@H]2SC1(C)C | 2.14% (inactive) | 
8 | Cc1ccsc1/C=C\C1=NCCCN1C | 6.6% (inactive) | 
9 | C#C[C@]1(O)CC[C@@H]2[C@H]3CCC4=CCCC[C@@H]4[C@@H]3CC[C@@]21C | 14.5% (inactive) | 
10 | CC[C@H](C)[C@H](N)C1=N[C@H](C(=O)N[C@@H](CC(C)C)C(=O)N[C@@H](CCC(=O)O)C(=O)N[C@@H](C(=O)N[C@H]2CCCCNC(=O)[C@@H](CC(N)=O)NC(=O)[C@@H](CC(=O)O)NC(=O)[C@@H](Cc3cnc[nH]3)NC(=O)[C@@H](Cc3ccccc3)NC(=O)[C@@H]([C@@H](C)CC)NC(=O)[C@@H](CCCN)NC2=O)[C@@H](C)CC)CS1 ({Ileψ(thiazoline)Cys}-LE[d(aIle)]K[dOrn][d(aIle)][dF][dH][dD][dN]; lactam 4-C) | -9.37% (inactive) | 
11 | O=C(O)COCCN1CCN([C@@H](c2ccccc2)c2ccc(Cl)cc2)CC1 | -7.49% (inactive) | 
12 | CCN(CC)CCOC(=O)[C@@H](Cc1cccc2ccccc12)C[C@@H]1CCCO1 | -16.6% (inactive) | 
13 | Clc1ccc([C@H](Cn2ccnc2)OCc2c(Cl)cccc2Cl)c(Cl)c1 |  | 3.55 µM (active)
14 | C[C@@H](CNC1CCCCC1)OC(=O)c1ccccc1 |  | 3.16 µM (active)
15 | CC[C@H](CO)NCCN[C@@H](CC)CO | 13.5% (inactive) | 

tested on: PC15; test: as above; details: P. falciparum in erythrocytes, SYBR Green DNA, 72 h; series mostly up to 12.8 µM; activity, negative = inhibition: at the top concentration
Outline: as §1

Row | SMILES | activity, negative = inhibition
16 | CN1CCO[C@H](c2ccccc2)c2ccccc2C1 | -19.6% (inactive)
17 | C[C@H](CCC(=O)O)[C@H]1CC[C@@H]2[C@@H]3[C@@H](O)C[C@H]4C[C@@H](O)CC[C@@]4(C)[C@H]3CC[C@@]21C | 7.64% (inactive)
18 | CN(C/C=C\c1ccccc1)Cc1cccc2ccccc12 | -16% [at 28.7 µM] (inactive)
19 | CCN(CCCCOC(=O)c1ccc(OC)c(OC)c1)[C@@H](C)Cc1ccc(OC)cc1 | -23.4% (inactive)
20 | C[C@H](C(=O)O)c1cccc(Oc2ccccc2)c1 | -0.954% (inactive)
21 | CC1(C)[C@@H](OC(=O)CCC(=O)O)CC[C@@]2(C)[C@H]1CC[C@@]1(C)[C@H]2C(=O)C=C2[C@H]3C[C@](C)(C(=O)O)CC[C@]3(C)CC[C@@]21C | 11.9% (inactive)
22 | CCOC(=O)O[C@@H](C)OC(=O)[C@@H]1N2C(=O)[C@@H](NC(=O)[C@@H](N)c3ccccc3)[C@H]2SC1(C)C | 0.244% (inactive)
23 | Cc1ccsc1/C=C\C1=NCCCN1C | 1.6% (inactive)
24 | C#C[C@]1(O)CC[C@@H]2[C@H]3CCC4=CCCC[C@@H]4[C@@H]3CC[C@@]21C | 1.89% (inactive)
25 | CC[C@H](C)[C@H](N)C1=N[C@H](C(=O)N[C@@H](CC(C)C)C(=O)N[C@@H](CCC(=O)O)C(=O)N[C@@H](C(=O)N[C@H]2CCCCNC(=O)[C@@H](CC(N)=O)NC(=O)[C@@H](CC(=O)O)NC(=O)[C@@H](Cc3cnc[nH]3)NC(=O)[C@@H](Cc3ccccc3)NC(=O)[C@@H]([C@@H](C)CC)NC(=O)[C@@H](CCCN)NC2=O)[C@@H](C)CC)CS1 ({Ileψ(thiazoline)Cys}-LE[d(aIle)]K[dOrn][d(aIle)][dF][dH][dD][dN]; lactam 4-C) | 14.9% (inactive)
26 | O=C(O)COCCN1CCN([C@@H](c2ccccc2)c2ccc(Cl)cc2)CC1 | -20.6% (inactive)
27 | CCN(CC)CCOC(=O)[C@@H](Cc1cccc2ccccc12)C[C@@H]1CCCO1 | -19.5% (inactive)
28 | CC[C@H](CO)NCCN[C@@H](CC)CO | -7.19% (inactive)
